We go through eight compounds from PubChem BioAssay (NCI).

Common to all, as to assay: NCI-60 one-dose screen, 48 h (100 = growth as untreated, 0 = no growth, -100 = all killed)
The test system of test [1] is RPMI-8226 leukemia. The note with it: 10 µM unless noted.
Test [2] has as its system OVCAR-8 ovarian. The note with it: 10 µM unless noted.
Test [3] has as its system OVCAR-5 ovarian. The note with it: 10 µM unless noted.
For test [4], the system named is OVCAR-4 ovarian. The settings on record: 10 µM unless noted.
The test system of test [5] is SK-OV-3 ovarian. The settings on record: 10 µM unless noted.
Test [6] has as its system IGROV1 ovarian. The note with it: 10 µM unless noted.
In test [7] the test system is OVCAR-3 ovarian. The note with it: 10 µM unless noted.
For test [8], the system named is HS 578T breast. The settings on record: 10 µM unless noted.
Test [9] deals with NCI/ADR-RES ovarian. The settings on record: 10 µM unless noted.
For test [10], the system named is T-47D breast. The settings on record: 10 µM unless noted.
Test [11] relates to BT-549 breast. The settings on record: 10 µM unless noted.
The test system of test [12] is MDA-MB-435 melanoma. The note with it: 10 µM unless noted.
The subject of test [13] is SW-620 colon. The note with it: 10 µM unless noted.
Test [14] relates to MCF7 breast. The settings on record: 10 µM.
The test system of test [15] is HCT-116 colon. The note with it: 10 µM unless noted.
Test [16] concerns HCC-2998 colon. The settings on record: 10 µM unless noted.
Test [17] deals with KM12 colon. The settings on record: 10 µM unless noted.

The panel holds about 83,000 compounds, 20% with a hit somewhere; the sample as a whole holds those more often.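 A percent growth of 40 corresponds to 60% growth inhibition; 0 means no net growth; -100 means all cells died. Active threshold: below 10.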 Values without a mark were called inactive. Activity calls are given as the source filed them.

As for `CCN(CCO)CCNc1ccc(C)c2sc3cc(Cl)ccc3c(=O)c12`, the growth is 28.2% in test [1]; 38.6% in test [2]; 64.4% in [3]; 70.8% in test [4]; 62.2% in test [5]; 56.6% in [6]. Further, the growth is 39.3% in test [7]; 41.9% in test [8]; 45.4% in [9]; 53.9% in [10]; 69.6% in test [11]; -68.6% (active) in test [12]. Besides, the growth was -85% (active) in [13]; -83.1% (active) in test [14]; -66.1% (active) in [15]; -96.8% (active) in [16]; 7.87% (active) in test [17].
For `NC(CCl)=NCCC[C@H](N)C(=O)O`, the growth in test [1] was 99.6%; in test [2], 99.5%; in [3], 105%; in test [4] it was 93%; in test [5], 105%; in test [6], 116%. In addition, the growth in test [7] is 117%; in [8], 99.3%; in test [9] it was 101%; in test [10], 98.2%; in test [11], 129%; in test [12], 100%. Besides, the growth in test [13] is 100%; in test [14] it was 84.8%; in test [15], 99%; in [16], 99.9%; in test [17] it was 106%.
Take `CC(C)CCOc1ccc(-c2n[nH]c(C(F)(F)F)c2-c2cncc(C#N)c2)c(O)c1`: the growth in test [1] was -31.8% (active); in test [2], 12.5%; in test [3] it was 36.9%; in test [4] it was 20.5%; in test [5], -7.94% (active); in test [6], 46.9%. In addition, the growth is 2.95% (active) in test [7]; 18% in [8]; 2.45% (active) in test [9]; 2.83% (active) in test [10]; 6.56% (active) in test [11]; 7.91% (active) in [12]. Moreover, the growth is 14.3% in test [13]; 2.95% (active) in test [14]; 2.41% (active) in test [15]; 16.2% in test [16]; 7.94% (active) in test [17].
Turning to `Cc1nn(-c2nc3ccccc3[nH]2)c2c1C(c1ccc(OCC(N)=O)cc1)CC(=O)N2` (stereo unspecified), the growth was 126% in test [1]; 107% in [2]; 102% in [3]; 108% in test [4]; 106% in test [5]; 109% in [6]. Besides, the growth in test [7] was 111%; in test [8] it was 95%; in test [9], 109%; in test [10], 90.8%; in test [11], 105%; in [12], 98.8%. Also, the growth in [13] is 88.7%; in test [14], 96%; in [15], 101%; in test [16], 122%; in test [17], 109%.
As to `Cn1cc([C@@H]2Nc3ccc4[nH]ncc4c3[C@H]3[C@H]4CCC(C4)[C@H]32)c(C(F)(F)F)n1`, the growth in test [1] was 46.6%; in [2] it was 62.5%; in test [3], 79.4%; in test [4], 77.4%; in [5], 77.4%; in test [6] it was 56.7%. Further, the growth in [7] was 34.7%; in [8], 34%; in test [9], 31.3%; in [10], 52.6%; in test [11] it was 54.6%; in test [12], -1.69% (active). Further, the growth in [13] was 23.5%; in [14] it was 25%; in [15], 27.6%; in test [16] it was 82.8%; in test [17], 36.5%.
On to `Cc1ccc(C)c(-c2csc(Nc3ccc(C)c(C)c3)n2)c1`, for which the growth in test [1] was 2.64% (active); in [2], 54.5%; in test [3], 94%; in test [4] it was 54.5%; in test [5], 77.8%; in test [6] it was 81%. Also, the growth was 67.4% in test [7]; 57.9% in test [8]; 54.2% in [9]; 39.3% in test [10]; 64.6% in test [11]; -58.3% (active) in test [12]. Also, the growth in [13] is -33% (active); in [14], -30.3% (active); in test [15], 3.25% (active); in test [16], 27.6%; in test [17], 59.5%.
As for `O=c1nc2sc3nc4ccccc4cc3cc-2s1`, the growth is 128% in [1]; 112% in [2]; 120% in [3]; 115% in test [4]; 108% in test [5]; 127% in [6]. The growth was 140% in [7]; 79.9% in [8]; 103% in [9]; 119% in test [10]; 112% in test [11]; 117% in [12]. Moreover, the growth in test [13] was 107%; in test [14], 98.1%; in [15], 102%; in test [16], 106%; in [17], 129%.
`COc1ccc(-c2cn[nH]c2-c2cc(OC)c(OC)c(OC)c2)cc1OCc1ccccc1`: the growth in test [1] is 8.45% (active); in [2], 40.1%; in test [3], 67.1%; in test [4], 50.1%; in test [5], 12.5%; in test [6], 44.8%. Also, the growth in test [7] is 10.3%; in test [8], 6.1% (active); in test [9], -22.2% (active); in test [10], 23.9%; in test [11], 60%; in [12], -61.8% (active). Further, the growth was 26.6% in [13]; 17.2% in test [14]; 17.6% in [15]; 34.8% in [16]; 14.7% in test [17].
